Bioassay records as filed in PubChem.
Compounds with a hit are over-represented: about 12% of the library has one in this group of screens.
CHX counter = counter-screen hit for Shiga toxin inhibitors, cycloheximide; cell reporter, cycloheximide protein synthesis inhibition counterscreen; max response, %; actives 12% (n = 300,000); in the data active means max response mostly above about 13%, no sharp cut-off; inactive means mostly below about 14%; further: read at 38.3 µM for the half of the compounds with a filed dose; 0% is about no effect
FMDV inh = antivirals against foot and mouth disease virus. FMDV antiviral cell-based qHTS. Potency, µM (highest dose often 57.9 µM), inactives show at the top dose activity change, negative = inhibition, hits mostly inhibitors. actives 1.2% (n = 410,000); calls by dose curve; tested in HEK293T cells; further: read-out not given here; potency means the concentration at half of the fitted maximal effect; on the % scale 0 is the no-effect control and ±100 the full control effect; nearly all actives have a fitted effect of over 45% in size
Sm TGR inh = inhibitors of Schistosoma mansoni thioredoxin glutathione reductase | purified TGR, DTNB reduction, TNB absorbance 405 nm | AID 485364 | Q962Y6 | actives 3% (n = 360,000) | Potency, µM (top dose mostly 114 µM), inactives show top-dose activity change, negative = inhibition, most hits filed as inhibitors; active means well fitted inhibition curve with a large enough effect; inconclusive means small, poorly fitted or top-dose-only effect; inactive means no such curve, though single readings can be large or run the other way; further: potency means the concentration at half of the fitted maximal effect; on the % scale 0 is the no-effect control and ±100 the full control effect; nearly all actives have a fitted effect of over 60% in size
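TGR 20 nM + NADPH 100 uM (dispensed conc.), cpd preinc 15 min RT; start with NADPH (500 uM addition) then DTNB (15 mM addition). Kinetic TNB absorbance, 405 nm filter. Four-parameter Hill fit across titration.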
Shiga inhibitor = Shiga toxin inhibition; Vero cells, Shiga toxin protein synthesis inhibition reporter; inhibition, % at 38.7 µM; actives 9.2% (n = 290,000); AID 2315; in the data active means inhibition mostly above about 28%, no sharp cut-off; inactive means mostly below about 43%; further: 0% is about no effect
Numbers without * were called inactive; ? = inconclusive; . = no result given; [ ] = dose if it differs, or a comment.

SMILES	CHX counter	FMDV inh	Sm TGR inh	Shiga inhibitor
O=C(Nc1ccc(Cc2ccncc2)cc1)c1ccc(Br)o1	15*	11%	-7%	34
O=[N+]([O-])c1cccc(-n2nncc2-c2ccccc2)c1	-2	-14%	-16%	-8
CC(=O)C(=Cc1cccc(C#N)c1)C(=O)c1ccccc1	.	13µM*	.	.
N#Cc1ccsc1NC(=O)c1cccc(-n2cnnn2)c1	10*	28%	-17%	26
Cc1ccc(NC(=O)CSCc2cc(=O)c3ccccc3[nH]2)c(C)c1	.	-26%	6%	.
O=C(CSc1ccccc1Cl)c1ccco1	26*	16%	45µM*	49
Cc1ccc(S(=O)(=O)c2cnc(SCC(=O)Nc3cc(C)cc(C)c3)nc2N)cc1	.	?	-10%	.
O=C1CN(c2nc3ccccc3n3cnnc23)CC(=O)N1CCc1ccccc1	-5	0%	32µM*	-16
CS(=O)(=O)Nc1ccc(C(=O)Nc2ccccc2Cl)cc1	9	9%	.	58
N#Cc1nc(COc2ccccc2Cl)oc1N1CCCCCC1	-3	?	-15%	-2
Cc1ccc(Cn2nc(-c3ccccc3)nc2-c2ccccc2)cc1	45*	33%	18%	121*
CCC(C)n1c(SCc2ccc(F)cc2Cl)nc2ccsc2c1=O (centres undefined)	.	?	1%	.
Cc1ccc(NC(=O)Cn2cc(C(=O)c3cccs3)c3ccccc32)cc1C	.	-7%	4%	.
Cc1ccc(Cl)cc1NC(=O)N1CCC(CN2CCCCCC2)CC1	.	-9%	?	.
O=c1ccnc(NCCc2ccccc2)[nH]1	29*	-7%	3%	48
Cc1ccc(Cn2c(CN3CCC(C(=O)NCc4cccnc4)CC3)cc3ccccc32)cc1	.	?	-10%	.
Cc1onc(-c2c(F)cccc2Cl)c1C(=O)NCc1ccco1	2	-18%	-6%	9
O=C(NCCc1ccccc1F)c1cc(COc2ccc(F)cc2F)on1	.	36%	.	.
COc1cccc(/C(C)=N/N=C(\C)c2cccc(OC)c2)c1	34*	45%	-7%	39*
COc1ccc(Br)cc1C(=O)Nc1ccc(Cc2ccncc2)cc1	-5	-23%	-15%	-7
Cc1cc(O)c(C(C)C)cc1N=Cc1ccccc1O	-3	-13%	4µM*	-11
Cc1cc(C)cc(C(=O)NCCc2sc(-c3ccc(F)cc3)nc2C)c1	.	-10%	4%	.
NC(=O)c1ccc2nc(NC(=O)c3ccc(N)cc3)sc2c1	20*	13%	-5%	33*
COc1ccc(C2C(C#N)=C(N)Oc3c2oc(CO)cc3=O)cc1 (centres undefined)	-1	-15%	-4%	5
Cc1ccccc1NC(=O)c1ccccc1NC(=O)c1cccs1	-2	3%	0%	-4
SMILES	CHX counter	FMDV inh	Sm TGR inh	Shiga inhibitor
O=C(NCCSc1c[nH]c2ccccc12)c1ccccc1Cl	.	-14%	4%	.
O=C(CSc1nc2ccc(Cl)cc2[nH]1)N1CCN(C(=O)c2ccco2)CC1	-2	-13%	50µM*	-1
Cc1cc(F)ccc1NC(=O)CS(=O)(=O)c1cccc2nsnc12	-5	-19%	-5%	-5
Cc1c(C(=O)NCC(c2ccc(Cl)cc2)N2CCOCC2)oc2ccccc12 (centres undefined)	.	-22%	-1%	.
COc1ccc(NC(=O)Cn2ccn(Cc3ccccc3)c(=O)c2=O)cc1Cl	.	1%	-8%	.
O=C(Nc1ccc(CN2CCS(=O)(=O)CC2)cc1)c1ccc(Cl)cc1	16*	-21%	-10%	38
Cc1ccc(N=C2NC(=O)/C(=C/c3cccn3C)S2)c(C)c1	6	-3%	9%	21
CCOc1ccc2nc(NC(=O)c3cnc(C)cn3)sc2c1	18*	1%	3%	24
COc1ccc(-c2csc(NC(=O)CSCc3c(C)noc3C)n2)cc1OC	-2	40µM*	-2%	-4
CCOC(=O)c1c(NC(=O)CSc2nnc(C)s2)sc2c1CCN(C)C2	-2	0%	32µM*	-7
O=C(O)c1ccc(N/N=C2/CCSc3ccc(F)cc32)cc1	38*	?	1%	34
Cc1ccc(NC(=O)Nc2cccc(C)n2)c(C)c1	36	20%	10%	20
CCC(=O)N1c2ccccc2C(N(C(C)=O)c2ccccc2)CC1C (centres undefined)	6	35%	10µM*	19
Cc1cccc(CS(=O)(=O)Cc2ccc(C(=O)NCc3ccc(Cl)cc3)o2)c1	.	?	3%	.
O=C(COC(=O)c1nc(Cl)c(Cl)c(Cl)c1Cl)NCc1ccccc1	.	?	4µM*	.
